Here are results for 38 molecules from PubChem BioAssay (NCI).

About 83,000 compounds went through this panel and 20% of them were active in at least one assay; those are over-represented in the sample as a whole.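 Assay: single dose, 48 h. Readout: percent growth (0 = no net growth; negative = cell death). Active: <10.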 A number with no mark means an inactive call. Active and inactive are the calls of the source.

In one assay the test system is U251 CNS. Kind of assay: NCI-60 one-dose screen, 48 h (100 = growth as untreated, 0 = no growth, -100 = all killed). To be noted: 10 µM unless noted.
On to `O=C(O)CSCC(=O)Nc1cc(C(F)(F)F)ccc1Cl`, for which the growth is 106%.
For `N=C(N)c1nn(C2OC(CO)C(O)C2O)c2nc[nH]c(=O)c12` (centres undefined), the growth is 16%.
Regarding `CC(C)C(=O)OCCOc1ccc(C(C)(C)C)cc1`, the growth was 88.4%.
Consider `OCCNc1ccccc1`, for which the growth was 97.6%.
On to `C/C(=N\Nc1ccc([N+](=O)[O-])cc1[N+](=O)[O-])c1ccc(Br)cc1`, for which the growth is 92.2%.
With `O=C(Oc1ccccc1Cl)c1ccc(Cl)cc1Cl`, the growth was 89.5%.
Same read-out and setting: the figure for `C=C(C)COc1ccc(C(C)(C)C)cc1` is 88.5%; for `CCC(C)c1c(N)n(S(=O)(=O)c2ccc(C)cc2)oc1=O` (centres undefined) it is 104%; for `Nc1ccn(C2CC(N)C(CO)O2)c(=O)n1` (centres undefined) it is 80.9%.
Regarding `CN(CCCN(C)CCC1CCCCC1)CCC1CCCCC1`, the growth is 11.1%.
Same read-out and setting: the figure for `O=S(Cc1ccccc1)/C(=C/NC(=S)Nc1cc(Cl)ccc1Cl)c1ccccc1` (centres undefined) is 101%; for `Cc1c(Cl)cccc1N=C=S` it is 106%; for `CCCC1OC(c2ccco2)OCC1CC` (centres undefined) it is 94.8%.
Regarding `CN1CCCN(C(c2ccccc2)c2ccc(Br)cc2)CC1` (centres undefined), the growth is 71.1%.
Regarding `OCCOc1ccc(-c2cc(-c3ccccn3)nc(-c3ccccn3)c2)cc1`, the growth is 4.7% (active).
For `O=C(Nc1cccc(Cl)c1)c1ccc(Cl)cc1Cl`, the growth is 90.7%.
On to `CC(=O)Oc1c(Cl)cccc1-c1ccccc1`, for which the growth is 90%.
`C/C=C/C1OCC(CC)C(CCC)O1` (centres undefined): the growth was 104%.
On to `COc1cccc(C(=O)O)c1OC`, for which the growth is 98.2%.
With `CC(C)C1CCC(C)C(O)C1` (centres undefined), the growth is 89%.
`COc1cc(CC#N)c([N+](=O)[O-])cc1OC`: the growth is 95.8%.
For `CCCNS(=O)(=O)c1ccc(Cl)cc1`, the growth is 99.3%.
For the molecule `CCOC(=O)/C(C)=C\c1ccc(OC)c(OC)c1`, the growth is 94%.
Turning to `O=C(NCc1ccccc1)c1cccc([N+](=O)[O-])c1`, the growth was 89.1%.
On to `OCCc1ccc(Cl)cc1`, for which the growth is 92.3%.
Take `C/C(=N\O)c1ccccn1`: the growth is 88.8%.
As to `CC1(C)OC(=O)CC1=O`, the growth was 83.2%.
Regarding `O=C1C=Cc2ccccc2/C1=C/c1[nH]c(=O)[nH]c1O`, the growth is 29.3%.
On to `Nc1ncnc2c1ncn2C1OC(CO)C2OC21` (centres undefined), for which the growth is 95.7%.
On the same count and under the same terms, the figure for `C=CCS(C)(=O)=O` is 90.4%; for `Cc1ccc(C2CCCCC2)cc1Br` it is 88.1%; for `Cc1ccc2[nH]c3ccccc3c2c1` it is 96.2%.
For the molecule `Cc1ccc(/C=N/NC(N)=S)s1`, the growth is 102%.
Turning to `O=S(=O)(O)c1cccnc1`, the growth was 113%.
Still for that read-out and setting: the result for `O=C(O)c1ccccc1Cc1ccc2c(c1)CCCC2` reads 111%.
Regarding `Nc1cc(F)ccc1[N+](=O)[O-]`, the growth was 106%.
Take `CCOc1ccc(C(=O)O)cc1`: the growth was 103%.
Regarding `CCCCOC(=O)c1ccccc1O`, the growth was 100%.

The subject of another assay is PC-3 prostate. The description is as above. To be noted: 10 µM unless noted.
As for `O=C(O)CSCC(=O)Nc1cc(C(F)(F)F)ccc1Cl`, the growth is 102%.
Turning to `N=C(N)c1nn(C2OC(CO)C(O)C2O)c2nc[nH]c(=O)c12` (centres undefined), the growth was -3.91% (active).
For `CC(C)C(=O)OCCOc1ccc(C(C)(C)C)cc1`, the growth was 91.6%.
For `OCCNc1ccccc1`, the growth is 95.7%.
As for `C/C(=N\Nc1ccc([N+](=O)[O-])cc1[N+](=O)[O-])c1ccc(Br)cc1`, the growth is 91.2%.
Take `O=C(Oc1ccccc1Cl)c1ccc(Cl)cc1Cl`: the growth is 93.6%.
As to `C=C(C)COc1ccc(C(C)(C)C)cc1`, the growth was 96.9%.
On the same count and under the same terms, the result for `CCC(C)c1c(N)n(S(=O)(=O)c2ccc(C)cc2)oc1=O` (centres undefined) reads 94.3%.
The same measure, in the same setting: the result for `Nc1ccn(C2CC(N)C(CO)O2)c(=O)n1` (centres undefined) reads 74.8%; that for `CN(CCCN(C)CCC1CCCCC1)CCC1CCCCC1`, 43.2%; that for `Cc1c(Cl)cccc1N=C=S`, 89.6%.
Regarding `CCCC1OC(c2ccco2)OCC1CC` (centres undefined), the growth was 92.5%.
`CN1CCCN(C(c2ccccc2)c2ccc(Br)cc2)CC1` (centres undefined): the growth is 61.4%.
Regarding `OCCOc1ccc(-c2cc(-c3ccccn3)nc(-c3ccccn3)c2)cc1`, the growth was 20.1%.
Still for that read-out and setting: the figure for `O=C(Nc1cccc(Cl)c1)c1ccc(Cl)cc1Cl` is 82.2%; for `CC(=O)Oc1c(Cl)cccc1-c1ccccc1` it is 89.5%.
Same read-out and setting: the figure for `C/C=C/C1OCC(CC)C(CCC)O1` (centres undefined) is 98.9%; for `COc1cccc(C(=O)O)c1OC` it is 96.3%; for `CC(C)C1CCC(C)C(O)C1` (centres undefined) it is 89%.
As to `COc1cc(CC#N)c([N+](=O)[O-])cc1OC`, the growth is 101%.
Consider `CCCNS(=O)(=O)c1ccc(Cl)cc1`, for which the growth was 92.9%.
Consider `CCOC(=O)/C(C)=C\c1ccc(OC)c(OC)c1`, for which the growth was 97.5%.
For the molecule `O=C(NCc1ccccc1)c1cccc([N+](=O)[O-])c1`, the growth was 88.9%.
Still for that read-out and setting: the figure for `OCCc1ccc(Cl)cc1` is 95.5%.
Regarding `C/C(=N\O)c1ccccn1`, the growth was 94.3%.
On the same count and under the same terms, the figure for `CC1(C)OC(=O)CC1=O` is 81.5%; for `O=C1C=Cc2ccccc2/C1=C/c1[nH]c(=O)[nH]c1O` it is 27.4%; for `C=CCS(C)(=O)=O` it is 101%.
The same measure, in the same setting: the result for `Cc1ccc(C2CCCCC2)cc1Br` reads 94%; that for `Cc1ccc2[nH]c3ccccc3c2c1`, 89.1%; that for `Cc1ccc(/C=N/NC(N)=S)s1`, 92.2%.
`O=S(=O)(O)c1cccnc1`: the growth is 102%.
Still for that read-out and setting: the result for `O=C(O)c1ccccc1Cc1ccc2c(c1)CCCC2` reads 103%.
As for `Nc1cc(F)ccc1[N+](=O)[O-]`, the growth is 87.5%.
On the same count and under the same terms, the figure for `CCOc1ccc(C(=O)O)cc1` is 91.2%; for `CCCCOC(=O)c1ccccc1O` it is 101%.
